Measurements: PubChem BioAssay (Tox21)
A number with no mark means an inactive call. Records with an inconclusive call do not appear. Where a call stands in place of a potency, no number is given. Activity calls are given as the source filed them. Unless noted, the call rests on the fitted dose curve; in most records, active means well fitted curve in the direction sought with a large enough effect in the repeat runs; inconclusive means weak or mixed curves; inactive means no such curve, though single readings can be large; an effect the other way counts as inactive or inconclusive.

How the values were obtained:
[1] = qHTS assay to identify small molecule antagonists of the androgen receptor (AR) signaling pathway using the MDA cell line in the presence of 0.5 nM R1881 - cell viability counter screen (AID 1259242); further: nearly all actives have a fitted effect of over 45% in size
Summary of the method: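 Cells seeded at 3,000/well and allowed 5 hr at 37C, 0% CO2 before compound transfer and R1881 (0.5 nM final) addition; 16 hr later, live-cell protease fluorescence indicated cytotoxicity.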

[2] = qHTS assay to identify small molecule HDAC inhibitors (AID 1259364);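 further: wild-type HCT-116 cells with endogenous class I/II HDAC activity; top concentration of the series differs between compounds; nearly all actives have a fitted effect of over 45% in size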
Summary of the method: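 HCT-116 wt cells, 1,500/well, overnight attach. Compounds (DMSO) 2 h, 37 °C. HDAC-Glo I/II, 30 min RT. Luminescence.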

[3] = qHTS assay to identify small molecule HDAC inhibitors - cell viability counter screen (AID 1259365); further: series mostly up to about 92 µM; nearly all actives have a fitted effect of over 50% in size
Summary of the method: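 To flag cytotoxic hits, 1,500 wild-type HCT-116 cells per well, plated the day before, receive test compounds for 2hr at 37 C before CellTiter-Glo reagent and a luminescence read.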

[4] = qHTS assay to identify small molecule agonists of the sonic hedgehog signaling (Shh) pathway - cell viability counter screen (AID 1259366); further: nearly all actives have a fitted effect of over 50% in size
Summary of the method: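 Fluorescence from CellTiter-Fluor reports live cells in this counter screen. NIH/3T3-derived Gli1-Luc reporter cells receive test compounds for 24hr at 37C; reagent goes in at 23hr.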

[5] = qHTS assay to identify small molecule antagonists of the sonic hedgehog signaling (Shh) pathway - cell viability counter screen (AID 1259367); further: nearly all actives have a fitted effect of over 55% in size
Summary of the method: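 Fluorescence read-out (CellTiter-Fluor, 1 hr at 37C) taken after 23 hr compound treatment of 3T3 Gli1-Luc cells stimulated with conditioned medium. Cells were seeded at 2,000 per well and pre-incubated 4 hr.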

[6] = qHTS assay to identify small molecule agonists of the sonic hedgehog signaling (Shh) pathway (AID 1259368; calls by dose curve;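 further: NIH/3T3-derived 3T3Gli1-Luc cells carrying a stable Gli1-driven firefly luciferase reporter; series mostly up to about 92 µM; nearly all actives have a fitted effect of over 15% in size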)
Summary of the method: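 Following a 24 hr incubation with DMSO-dissolved compounds at 37 C, 5% CO2, Gli1-Luc NIH/3T3-derived cells received luciferase reagent for 30 min at room temperature prior to luminescence measurement.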

[7] = qHTS assay to identify small molecule antagonists of the sonic hedgehog signaling (Shh) pathway (AID 1259369; calls by dose curve; further: nearly all actives have a fitted effect of over 45% in size; further: potency means the concentration at half of the fitted maximal effect)
Summary of the method: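 Read-out is luminescence from a firefly luciferase gene controlled by the Gli1 response element, in 3T3Gli1-Luc cells pre-incubated 4hr then exposed to compounds and conditioned medium for 24hr.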

[8] = target: Estrogen receptor beta (Homo sapiens) (UniProt Q92731); experiment: qHTS assay to identify small molecule agonists of the estrogen receptor beta (ER-beta) signaling pathway (AID 1259377; active means well fitted activation curve with a large enough effect in the signal ratio in the repeat runs, not every such curve was filed as active; the % refers to the signal ratio)
Chain of Estrogen receptor beta (Homo sapiens) (Q92731 whole entry, looked up): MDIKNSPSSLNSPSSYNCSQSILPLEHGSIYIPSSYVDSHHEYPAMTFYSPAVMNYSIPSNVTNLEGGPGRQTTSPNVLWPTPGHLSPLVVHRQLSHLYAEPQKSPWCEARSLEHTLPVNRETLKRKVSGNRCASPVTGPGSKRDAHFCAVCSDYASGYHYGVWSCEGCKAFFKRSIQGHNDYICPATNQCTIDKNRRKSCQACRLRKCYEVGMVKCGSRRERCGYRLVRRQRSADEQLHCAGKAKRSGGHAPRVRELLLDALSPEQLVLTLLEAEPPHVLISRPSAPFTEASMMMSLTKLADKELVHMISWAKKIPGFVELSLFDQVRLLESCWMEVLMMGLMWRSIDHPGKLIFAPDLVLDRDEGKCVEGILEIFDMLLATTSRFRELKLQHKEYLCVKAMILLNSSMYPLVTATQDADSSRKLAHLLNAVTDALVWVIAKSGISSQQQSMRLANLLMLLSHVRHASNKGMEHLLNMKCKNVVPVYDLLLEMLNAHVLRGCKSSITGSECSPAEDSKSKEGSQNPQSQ
Summary of the method: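 Screening used GripTite ER-beta-UAS-bla cells held in 2% charcoal-stripped FBS medium. After overnight (16 hr) compound incubation at 37C, beta-lactamase activity was detected with a FRET substrate by fluorescence.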

[9] = target: Estrogen receptor beta (Homo sapiens) (UniProt Q92731); experiment: qHTS assay to identify small molecule antagonists of the estrogen receptor beta (ER-beta) signaling pathway (AID 1259378; active means well fitted inhibition curve with a large enough effect in the signal ratio in the repeat runs, not every such curve was filed as active; the % refers to the signal ratio)
Summary of the method: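 ER-beta-UAS-bla HEK293T cells in 2% charcoal-stripped FBS medium treated with compound plus 1nM final 17-beta-estradiol for 16 hr at 37C. Beta-lactamase reporter read by FRET substrate fluorescence after 2 hours at room temperature.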

[10] = qHTS assay to identify small molecule agonists of the androgen receptor (AR) signaling pathway in the presence of an antagonist - cell viability counter screen (AID 1259379);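 further: MDA-kb2 human breast cancer cells carrying an MMTV luciferase reporter; series mostly up to about 92 µM; nearly all actives have a fitted effect of over 25% in size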
Summary of the method: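 Each compound was tested at 15 concentrations on MDA-kb2 cells in the presence of 3.0uM nilutamide. Viability was measured by CellTiter-Fluor fluorescence after a 16 hr incubation at 37C in a CO2-free atmosphere.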

[11] = qHTS assay to identify small molecule agonists of the estrogen receptor beta (ER-beta) signaling pathway - cell viability counter screen (AID 1259380); further: nearly all actives have a fitted effect of over 30% in size; further: potency means the concentration at half of the fitted maximal effect
Summary of the method: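 Compounds dissolved in DMSO were pin-transferred onto ER-beta-UAS-bla HEK293T cells that had settled 6 hr, and exposure ran 16 hr at 37C. Following the reporter read, CellTiter-Glo luminescence after 30 min at room temperature indicated cytotoxicity.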

[12] = qHTS assay to identify small molecule antagonists of the estrogen receptor beta (ER-beta) signaling pathway - cell viability counter screen (AID 1259382); further: series mostly up to about 92 µM; nearly all actives have a fitted effect of over 55% in size
Summary of the method: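 CellTiter-Glo ATP luminescence measured after the LiveBLAzer read in the same wells; ER-beta-UAS-bla HEK293T cells, 16 hr compound treatment with 1nM 17-beta-estradiol agonist at 37C, 5% CO2.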

[13] = target: Estrogen receptor (Homo sapiens) (UniProt P03372); experiment: qHTS assay to identify small molecule agonists of the estrogen receptor alpha (ER-alpha) signaling pathway in the presence of an antagonist (AID 1259383; calls by dose curve; further: top concentration of the series differs between compounds; nearly all actives have a fitted effect of over 15% in size)
Chain of Estrogen receptor (Homo sapiens) (P03372 whole entry, looked up): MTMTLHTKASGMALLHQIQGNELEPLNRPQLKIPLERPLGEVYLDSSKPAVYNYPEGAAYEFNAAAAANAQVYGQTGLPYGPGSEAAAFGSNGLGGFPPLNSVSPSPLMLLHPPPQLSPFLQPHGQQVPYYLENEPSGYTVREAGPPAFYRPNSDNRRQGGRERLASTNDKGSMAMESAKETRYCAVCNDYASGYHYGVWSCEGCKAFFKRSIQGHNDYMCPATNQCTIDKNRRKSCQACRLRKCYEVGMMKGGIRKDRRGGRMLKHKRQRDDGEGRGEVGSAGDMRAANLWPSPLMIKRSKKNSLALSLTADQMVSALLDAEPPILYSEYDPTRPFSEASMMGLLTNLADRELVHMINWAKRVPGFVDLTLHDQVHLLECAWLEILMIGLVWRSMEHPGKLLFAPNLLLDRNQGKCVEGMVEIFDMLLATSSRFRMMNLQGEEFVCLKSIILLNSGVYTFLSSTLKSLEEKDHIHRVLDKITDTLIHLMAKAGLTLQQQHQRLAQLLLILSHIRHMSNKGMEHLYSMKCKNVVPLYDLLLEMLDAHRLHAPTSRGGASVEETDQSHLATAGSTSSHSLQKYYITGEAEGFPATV
Summary of the method: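 Luminescent ERE-luciferase reporter, VM7Luc4E2 cells (endogenous ER-alpha); 10.0nM ICI-182,780 final; 15-point compound titration; 22hr at 37C; ONE-Glo, 30min RT.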

[14] = qHTS assay to identify small molecule agonists of the estrogen receptor alpha (ER-alpha) signaling pathway in the presence of an antagonist - cell viability counter screen (AID 1259386);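 further: series mostly up to about 92 µM; cells exposed to compounds for 22 h at 37 °C before the viability read; nearly all actives have a fitted effect of over 30% in size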
Summary of the method: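 Using estrogen-depleted VM7Luc4E2 cells, the 15-concentration compound series was applied together with 10.0nM ICI-182,780 and incubated 22hr at 37C/5% CO2. Cell viability was then scored by CellTiter-Fluor.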

[15] = target: Estrogen receptor (Homo sapiens) (UniProt P03372); experiment: qHTS assay to identify small molecule antagonists of the estrogen receptor alpha (ER-alpha) signaling pathway using the BG1 cell line in the presence of 0.1 nM 17-beta-estradiol (AID 1259244); further: nearly all actives have a fitted effect of over 50% in size
Summary of the method: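 Luciferase signal from VM7Luc4E2 ERE-reporter cells, co-dosed with test compound and 0.1 nM final 17beta-estradiol for 22 h, read with ONE-Glo.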

[16] = qHTS assay to identify small molecule agonists or antagonists of the thyroid stimulating hormone receptor (TSHR) signaling pathway - wild type cell line counter screen (AID 1259384; calls by dose curve)
Summary of the method: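 Wild-type Hek293 cells, 800/well, 18 h at 37C, then compound with Ro20-1724 for 30 min RT. cAMP by HTRF (cAMP-d2/anti-cAMP cryptate), 1 h RT, fluorescence read. 15 concentrations, triplicates.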

[17] = target: Thyrotropin receptor (Homo sapiens) (UniProt P16473); experiment: qHTS assay to identify small molecule antagonists of the thyroid stimulating hormone receptor (TSHR) signaling pathway (AID 1259385; calls by dose curve; further: nearly all actives have a fitted effect of over 20% in size)
Chain of Thyrotropin receptor (Homo sapiens) (P16473 whole entry, looked up): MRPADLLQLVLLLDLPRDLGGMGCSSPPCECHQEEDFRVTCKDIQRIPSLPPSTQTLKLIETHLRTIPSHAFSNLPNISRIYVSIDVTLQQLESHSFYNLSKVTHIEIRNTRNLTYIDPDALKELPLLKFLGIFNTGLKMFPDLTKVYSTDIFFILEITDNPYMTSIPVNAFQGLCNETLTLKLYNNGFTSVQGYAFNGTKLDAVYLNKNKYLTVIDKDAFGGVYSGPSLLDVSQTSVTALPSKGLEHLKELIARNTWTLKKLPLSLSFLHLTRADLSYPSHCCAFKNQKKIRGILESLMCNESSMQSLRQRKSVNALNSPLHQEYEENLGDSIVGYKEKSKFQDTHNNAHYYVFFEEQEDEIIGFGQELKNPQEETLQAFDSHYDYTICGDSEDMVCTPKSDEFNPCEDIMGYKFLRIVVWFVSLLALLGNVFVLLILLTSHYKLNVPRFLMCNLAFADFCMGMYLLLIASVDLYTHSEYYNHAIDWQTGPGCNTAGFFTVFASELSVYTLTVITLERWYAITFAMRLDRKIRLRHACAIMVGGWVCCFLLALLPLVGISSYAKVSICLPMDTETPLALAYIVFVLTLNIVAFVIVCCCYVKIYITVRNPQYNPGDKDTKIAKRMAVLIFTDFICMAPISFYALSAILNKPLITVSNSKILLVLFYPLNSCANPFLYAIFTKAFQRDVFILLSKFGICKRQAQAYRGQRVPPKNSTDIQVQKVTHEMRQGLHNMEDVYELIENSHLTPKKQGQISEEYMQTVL
Summary of the method: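 TSHR-HEK293 cells (800/well) plated 18 h, then compounds with Ro20-1724 and TSH at 1.5 ng/mL final, 30 min at room temperature. cAMP quantified by HTRF (cAMP-d2/anti-cAMP-cryptate, 1 h); 15 concentrations in triplicate.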

[18] = qHTS assay to identify small molecule phospholipidosis (PLD) inducers (AID 1259344; active means well fitted curve in the direction sought with a large enough effect; an effect the other way counts as inactive or inconclusive)
Summary of the method: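 Read-out is LipidTOX Red fluorescence (ex 595/em 615) imaged in HepG2 cells after 24 h compound exposure at 37 C, with Hoechst nuclear counterstain (ex 352/em 461) allowing per-cell normalisation.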

[O]=[Bi] showed a viability change, negative = cytotoxic [1] of 1.95% [at 8.39 µM], an activity change, negative = inhibition [2] of 9.82% [at 8.39 µM] and an activity change, negative = cytotoxicity [3] of -2.43% [at 8.39 µM]. The viability change, negative = cytotoxic [4] was 11.3% [at 8.39 µM], the viability change, negative = cytotoxic [5] was -5.4% [at 8.39 µM] and the activity change [6] was -0.104% [at 8.39 µM, active compounds read high]. For the same molecule, the Potency [7] was 1.67 µM (active), the activation [8] was 4.87% [at 8.39 µM] and the activity, negative = inhibition [9] was 1.25% [at 8.39 µM]. The activity change, negative = cytotoxicity [10] was 2.01% [at 8.39 µM], the activity change, negative = cytotoxicity [11] was 4.86% [at 8.39 µM] and the activity change, negative = cytotoxicity [12] was -2.24% [at 8.39 µM]. For the same molecule, the activation [13] was 0.802% [at 8.39 µM].
In the case of CCC(C)=O, the Potency [1] was “inactive”, the Potency [2] was “inactive” and the Potency [3] was “inactive”. The Potency [4] was “inactive”, the Potency [5] was “inactive” and the Potency [6] was “inactive”. The Potency [7] was “inactive”, the Potency [8] was “inactive” and the Potency [9] was “inactive”. For the same molecule, the Potency [10] was “inactive”, the Potency [11] was “inactive” and the Potency [12] was “inactive”. For the same molecule, the Potency [14] was “inactive”.
With CC(=O)N(c1onc(C)c1C)S(=O)(=O)c1ccc(N)cc1 the Potency [1] was “inactive”, the Potency [15] was “inactive” and the Potency [3] was “inactive”. The Potency [4] was “inactive”, the Potency [5] was “inactive” and the Potency [6] was “inactive”. The Potency [7] was “inactive”, the Potency [8] was “inactive” and the Potency [9] was “inactive”. The Potency [10] was “inactive”, the Potency [11] was “inactive” and the Potency [13] was “inactive”. The outcome [16] was “inactive”, the Potency [17] was “inactive” and the Potency [14] was “inactive”.
With Cc1ccccc1N1C(=O)c2cc(S(N)(=O)=O)c(Cl)cc2NC1C (configuration not stated) the Potency [1] was “inactive”, the outcome [18] was “inactive” and the Potency [2] was “inactive”. For the same molecule, the Potency [3] was “inactive”, the Potency [4] was “inactive” and the Potency [5] was “inactive”. The Potency [8] was “inactive”, the Potency [9] was “inactive” and the Potency [10] was “inactive”. For the same molecule, the Potency [11] was “inactive”, the Potency [12] was “inactive” and the outcome [16] was “inactive”. For the same molecule, the Potency [17] was “inactive” and the Potency [14] was “inactive”.
In the case of CC1(C)C(=O)N(Br)C(=O)N1Cl, the Potency [1] was “inactive”, the Potency [2] was “inactive” and the Potency [3] was “inactive”. For the same molecule, the Potency [4] was “inactive”, the Potency [5] was “inactive” and the Potency [7] was “inactive”. For the same molecule, the Potency [8] was “inactive”, the Potency [9] was “inactive” and the Potency [10] was “inactive”. For the same molecule, the Potency [11] was “inactive”, the Potency [12] was “inactive” and the outcome [16] was “inactive”. The Potency [17] was “inactive” and the Potency [14] was “inactive”.
With C(=C\c1ccccc1)/CN1CCN(C(c2ccccc2)c2ccccc2)CC1 the Potency [1] was “inactive”, the Potency [2] was “inactive” and the Potency [3] was “inactive”. The Potency [4] was “inactive”, the Potency [5] was “inactive” and the Potency [6] was “inactive”. The Potency [8] was “inactive”, the Potency [10] was “inactive” and the outcome [16] was “inactive”. For the same molecule, the Potency [14] was “inactive”.
With Cc1ccc(/C=N/n2c(-c3ccccc3)csc2=S)cc1 the Potency [1] was “inactive”, the Potency [2] was “inactive” and the Potency [3] was “inactive”. For the same molecule, the Potency [4] was “inactive”, the Potency [5] was “inactive” and the Potency [6] was “inactive”. For the same molecule, the Potency [7] was “inactive”, the Potency [8] was “inactive” and the Potency [10] was “inactive”. For the same molecule, the Potency [12] was “inactive”, the outcome [16] was “inactive” and the Potency [14] was “inactive”.
For O=C(OCCOCCO)c1ccccc1Nc1cccc(C(F)(F)F)c1, the Potency [1] was “inactive”, the outcome [18] was “inactive” and the Potency [2] was “inactive”. For the same molecule, the Potency [3] was “inactive”, the Potency [4] was “inactive” and the Potency [5] was “inactive”. For the same molecule, the Potency [6] was “inactive”, the Potency [10] was “inactive” and the Potency [11] was “inactive”. For the same molecule, the Potency [12] was “inactive”, the Potency [13] was “inactive” and the outcome [16] was “inactive”. The Potency [14] was “inactive”.
In the case of CC[C@H](NC(=O)c1cc(F)ccc1NS(=O)(=O)c1cccc2cccnc12)c1ccccc1, the Potency [1] was “inactive”, the Potency [2] was “inactive” and the Potency [3] was “inactive”. The Potency [4] was “inactive”, the Potency [5] was “inactive” and the Potency [6] was “inactive”. The Potency [8] was “inactive”, the Potency [9] was “inactive” and the Potency [10] was “inactive”. For the same molecule, the Potency [11] was 18.3 µM (active), the Potency [13] was “inactive” and the Potency [17] was “inactive”. For the same molecule, the Potency [14] was “inactive”.
